Laboratory results: PubChem BioAssay AID651742 (Broad Institute, 2012)
Out of some 5,600 compounds screened, about 780 (14%) were called active. Not shown: some 3% with an inconclusive outcome. A selection follows. Values without a mark were called inactive.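 How the source made its calls: active means mean signal decrease across replicates above about 35% based on untreated-well scatter, with enough replicates individually passing (limit read from the data); inconclusive means no rule stated though some were filed; inactive means the rest.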

Assay: NIH3T3 cell viability loss – cherry-pick, single point, cytotoxicity control for T. cruzi proliferation inhibitor project, confirmation (AID 651742);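 further: 0% = median of neutral control wells and 100% = median of positive control wells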
Settings: NIH/3T3 viability, CellTiter-Glo ATP luminescence, 90 h; at 8.35 µM; hits give high values

| Structure (SMILES) | cytotoxicity (signal decrease) |
| --- | --- |
| C[C@@H]1CN([C@@H](C)CO)C(=O)c2cc(NC(=O)Nc3ccc4c(c3)OCO4)ccc2O[C@@H]1CN(C)Cc1ccc(Oc2ccccc2)cc1 | 22.6% |
| O=C(NCC1CCCCC1)[C@H]1[C@H](CO)[C@H]2Cn3c(cccc3=O)[C@H]2N1C(=O)CC1CC1 | 0.341% |
| COc1ccc(S(=O)(=O)N2CCCCN3[C@H](C2)[C@H](c2ccc(C#CCC(C)C)cc2)[C@@H]3CO)cc1 | 20.8% |
| N#Cc1ccc(-c2ccc3c(c2)[C@@H]2[C@@H](CCN2C(=O)Cc2ccncc2)[C@@H](CO)N3)cc1 | 8.03% |
| C[C@@H]1CCCCO[C@@H](CN(C)C(=O)Nc2ccc(F)cc2)[C@H](C)CN([C@H](C)CO)C(=O)c2cc(NC(=O)Nc3cccc4ccccc34)ccc2O1 | 1.18% |
| CCCNC(=O)N(C)C[C@@H]1Oc2ncc(C#Cc3ccccc3F)cc2C(=O)N([C@@H](C)CO)C[C@H]1C | -5.73% |
| C[C@@H]1CN([C@H](C)CO)S(=O)(=O)c2ccc(C#CC3CCCC3)cc2O[C@@H]1CN(C)Cc1cccnc1 | 48.5% (active) |
| COc1ccc(S(=O)(=O)Nc2ccc3c(c2)C(=O)N([C@H](C)CO)C[C@H](C)[C@H](CN(C)Cc2ccc(C(F)(F)F)cc2)O3)cc1 | 29% |
| C[C@H](CO)N1C[C@H](C)[C@@H](CN(C)S(=O)(=O)c2ccc(F)cc2)Oc2cc(C3=CCCC3)ccc2S1(=O)=O | 50.5% (active) |
| C[C@H](CO)N1C[C@H](C)[C@H](CN(C)Cc2ccc(-c3ccccc3)cc2)Oc2ccc(NC(=O)Nc3ccc(F)cc3)cc2CC1=O | 43.5% (active) |
| COc1ccccc1-c1ccc2c(c1)O[C@H](CN(C)S(=O)(=O)c1ccc(C)cc1)[C@@H](C)CN([C@H](C)CO)S2(=O)=O | 26.4% |
| COc1cccc(S(=O)(=O)N2CCCCN3[C@H](C2)[C@H](c2ccc(C#CC(C)C)cc2)[C@@H]3CO)c1 | 19.3% |
| C[C@@H]1CN([C@@H](C)CO)C(=O)c2cc(NC(=O)Nc3cccc4ccccc34)ccc2O[C@H]1CN(C)Cc1ccc(Oc2ccccc2)cc1 | 18.9% |
| O=C(Nc1cccc(F)c1)N1CCCCN2[C@H](CO)[C@H](c3ccc(C#CC4CC4)cc3)[C@@H]2C1 | 35.2% (active) |
| C[C@H](CO)N1C[C@H](C)[C@H](CN(C)C(=O)C2CCCCC2)Oc2ncc(C#Cc3cccc(F)c3)cc2C1=O | 25.3% |
| C[C@@H](O)C#Cc1ccc([C@@H]2[C@H](CO)N3CCCCN(S(=O)(=O)c4ccccc4)C[C@@H]23)cc1 | 1.19% |
| O=C(Nc1ccc(-c2ccccc2)cc1)[C@H]1[C@H](CO)[C@H]2Cn3c(cccc3=O)[C@H]2N1CC1CC1 | 8.32% |
| C[C@H]1CN([C@@H](C)CO)S(=O)(=O)c2ccc(C#CCN(C)C)cc2O[C@@H]1CN(C)Cc1ccc(F)cc1 | 48.1% (active) |
| COc1ccc(C#Cc2ccc([C@@H]3[C@@H](CO)N4CCCCN(C(=O)c5ccncc5)C[C@@H]34)cc2)cc1 | 22.3% |
| CC(C)C#Cc1ccc2c(c1)O[C@H](CN(C)Cc1ccccc1)[C@H](C)CN([C@@H](C)CO)S2(=O)=O | 41.7% (active) |

| Structure (SMILES) | cytotoxicity (signal decrease) |
| --- | --- |
| COCC(=O)N1CC[C@@H]2[C@@H](CO)Nc3ccc(-c4cccc(C#N)c4)cc3[C@@H]21 | 2.33% |
| C[C@@H]1CCCCO[C@H](CN(C)C(=O)NC2CCCCC2)[C@H](C)CN([C@H](C)CO)C(=O)c2cc(NS(=O)(=O)c3ccc(Cl)cc3)ccc2O1 | -21.2% |
| Cc1cc(C(=O)Nc2cccc3c2O[C@@H](CN(C)Cc2ccc(C(=O)Nc4ccccc4N)cc2)[C@H](C)CN([C@@H](C)CO)C3=O)n(C)n1 | 6% |
| COc1ccc(NC(=O)N(C)C[C@@H]2OCCCC[C@@H](C)Oc3ccc(NS(=O)(=O)c4ccc(Cl)cc4)cc3C(=O)N([C@H](C)CO)C[C@H]2C)cc1 | -38.7% |
| Cc1ccc(S(=O)(=O)N(C)C[C@H]2OCCCC[C@H](C)Oc3ccc(NC(=O)Cc4ccccc4)cc3C(=O)N([C@@H](C)CO)C[C@@H]2C)cc1 | -1.37% |
| C[C@H]1CN([C@@H](C)CO)C(=O)Cc2cc(NC(=O)Cc3cn(C)c4ccccc34)ccc2O[C@@H]1CN(C)Cc1ccccc1 | -12.8% |
| Cc1ccc(S(=O)(=O)Nc2ccc3c(c2)C(=O)N([C@H](C)CO)C[C@H](C)[C@H](CN(C)C(=O)Nc2ccc(F)cc2)OCCCC[C@H](C)O3)cc1 | -4.04% |
| C[C@@H]1CN([C@@H](C)CO)C(=O)CCCn2cc(nn2)CO[C@@H]1CN(C)S(=O)(=O)c1ccccc1F | -3.89% |
| COCC#Cc1ccc([C@@H]2[C@H](CO)N3CCCCN(C(=O)CN(C)C)C[C@@H]23)cc1 | -18.1% |
| C[C@H](CO)N1C[C@H](C)[C@@H](CN(C)S(=O)(=O)c2cccc(F)c2)OCc2ccccc2-c2c(n(C)c3ccccc23)C1=O | -5.9% |
| CC(C)(C)[S@@](=O)N1Cc2cc(C(=O)NCc3ccc4c(c3)OCO4)nc(-c3cccc(-c4ccccc4)c3)c2[C@H]1CCO | 24% |
| CCC(=O)N1CCCCN2[C@H](C1)[C@@H](c1ccc(-c3ccc(F)cc3)cc1)[C@@H]2CO | 15.5% |
| C[C@@H]1CN([C@H](C)CO)C(=O)c2cccc(NC(=O)c3ccc(-c4nccs4)cc3)c2O[C@@H]1CN(C)C(=O)Nc1ccc(C(F)(F)F)cc1 | 26% |
| C[C@@H]1CN([C@H](C)CO)C(=O)c2cccc(NC(=O)NC3CCCCC3)c2O[C@H]1CN(C)Cc1ccc(C(F)(F)F)cc1 | -8.62% |
| O=C(Nc1ccccc1)N1CCCCN2[C@H](CO)[C@@H](c3ccc(C#Cc4ccccn4)cc3)[C@H]2C1 | 1.29% |
| O=C(CN1CCOCC1)N1CCCCN2[C@@H](CO)[C@H](c3ccc(-c4ccccc4)cc3)[C@@H]2C1 | 8.85% |
| COc1ccc(S(=O)(=O)Nc2ccc3c(c2)C(=O)N([C@H](C)CO)C[C@@H](C)[C@@H](CN(C)CC2CCCCC2)OCCCC[C@@H](C)O3)cc1 | 33.5% |
| C[C@H](CO)N1C[C@H](C)[C@@H](CN(C)Cc2ccc(-c3ccccc3)cc2)Oc2ccc(NC(=O)CCC(F)(F)F)cc2CC1=O | 32.2% |
| C[C@H](CO)N1C[C@H](C)[C@H](CN(C)S(=O)(=O)c2ccc(F)cc2)OCCCC[C@H](C)Oc2ccc(NS(=O)(=O)c3ccc(Cl)cc3)cc2C1=O | 22.2% |
